Structures can show the parent of a compound that is named as a salt.
These compounds were tested on Saccharomyces cerevisiae BY4741 SeMeCo community (assay: z-score of subpopulation abundance vs DMSO median, subpopulation auxotrophic for U; higher = larger share of this subpopulation than in DMSO controls). Conditions: 10 µM; 24 h; SM minimal medium; subpopulation (auxotrophy): U.
Experimental: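 Fluorescent four-plasmid SeMeCo (self-establishing metabolically cooperating S. cerevisiae BY4741 community; plasmids pH-mRuby2, pL-mWasabi, pU-eCFP, pM-TagRFP657) was grown 24 h in minimal SM medium with each Selleck FDA-approved drug at 10 µM in 384-well plates. Cells were fixed and imaged by high-content confocal microscopy. For each auxotrophic subpopulation (and the prototroph), a z-score gives the deviation from the DMSO vehicle-control population median.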

| SMILES | z-score of subpopulation abundance |
| --- | --- |
| C[C@H]1c2cccc(O)c2C(O)=C2C(=O)[C@]3(O)C(O)=C(C(N)=O)C(=O)[C@@H](N(C)C)[C@@H]3[C@@H](O)[C@@H]21 [Doxycycline] | -0.63 |
| C#CCN[C@@H]1CCc2ccccc21 [Rasagiline] | 0.2 |
| COc1ccccc1OCC(O)CN1CCN(CC(=O)Nc2c(C)cccc2C)CC1 (stereo not given) [Ranolazine 2HCl] | -0.29 |
| CN1C(C(=O)Nc2ccccn2)=C(O)c2ccccc2S1(=O)=O [Piroxicam] | -0.17 |
| CCCN1CCCC[C@H]1C(=O)Nc1c(C)cccc1C [Ropivacaine] | -0.73 |
| C[C@]12CC[C@@H]3c4ccc(O)cc4CC[C@H]3[C@@H]1CCC2=O [Estrone] | -0.57 |
| COC(=O)Nc1nc2cc(C(=O)c3ccccc3)ccc2[nH]1 [Mebendazole] | 1.91 |
| CC(C)[C@H](N)C(=O)OCCOCn1cnc2c(=O)nc(N)[nH]c21 [Valaciclovir HCl] | 0.12 |
| COc1ccc2cc(CCC(C)=O)ccc2c1 [Nabumetone] | 0.54 |
| CC[C@H]1OC(=O)[C@H](C)[C@@H](O[C@H]2C[C@@](C)(OC)[C@@H](O)[C@H](C)O2)[C@H](C)[C@@H](O[C@@H]2O[C@H](C)C[C@H](N(C)C)[C@H]2O)[C@](C)(O)C[C@@H](C)CN(C)[C@H](C)[C@@H](O)[C@]1(C)O [Azithromycin Dihydrate] | -0.03 |
| Nc1ccc2cc3ccc(N)cc3nc2c1 [Proflavine Hemisulfate] | -8.08 |
| COc1ccccc1OCC(O)CN1CCN(CC(=O)Nc2c(C)cccc2C)CC1 (stereo not given) [Ranolazine] | -0.29 |
| CCOC(=O)CCC(=O)O[C@H]1[C@H](O[C@@H]2[C@@H](C)[C@H](O[C@H]3C[C@@](C)(OC)[C@@H](O)[C@H](C)O3)[C@@H](C)C(=O)O[C@H](CC)[C@@](C)(O)[C@H](O)[C@@H](C)C(=O)[C@H](C)C[C@@]2(C)O)O[C@H](C)C[C@@H]1N(C)C [Erythromycin Ethylsuccinate] | -0.67 |
| C[C@@H](O)[C@H]1C(=O)N2C(C(=O)O)=C(S[C@@H]3CN[C@H](C(=O)N(C)C)C3)[C@H](C)[C@H]12 [Meropenem] | -0.22 |
| CO/N=C(\C(=O)N[C@@H]1C(=O)N2C(C(=O)[O-])=C(C[N+]3(C)CCCC3)CS[C@H]12)c1csc(N)n1 [Cefepime Dihydrochloride Monohydrate] | -0.42 |
| Cc1ccc(-c2ncc(Cl)cc2-c2ccc(S(C)(=O)=O)cc2)cn1 [Etoricoxib] | -0.32 |
| CCCCCCCCCCCCCCCC[N+](C)(C)C [Cetrimonium Bromide (CTAB)] | -1.73 |
| CCC[C@@H]1C[C@@H](C(=O)N[C@@H]([C@H]2O[C@H](SC)[C@H](O)[C@@H](O)[C@H]2O)[C@@H](C)O)N(C)C1 [Lincomycin HCl] | -0.24 |
| CC(=O)N1CCN(c2ccc(OCC3COC(Cn4ccnc4)(c4ccc(Cl)cc4Cl)O3)cc2)CC1 (stereo not given) [Ketoconazole] | -0.47 |
| CN1CCc2cc3c(cc2C(=O)Cc2ccc4c(c2C1)OCO4)OCO3 [Protopine] | -0.67 |

| SMILES | z-score of subpopulation abundance |
| --- | --- |
| CC1(C)S[C@@H]2[C@H](NC(=O)Cc3ccccc3)C(=O)N2[C@H]1C(=O)O [Penicillin G Sodium] | 0.06 |
| NC1CCN(c2nc3c(cc2F)c(=O)c(C(=O)O)cn3-c2ccc(F)cc2F)C1 (stereo not given) [Tosufloxacin p-Toluenesulfonate Hydrate] | -0.39 |
| COc1cc(N)c(Cl)cc1C(=O)NC1CCN(CCCOc2ccc(F)cc2)CC1OC (stereo not given) [Cisapride] | -0.14 |
| C[n+]1ccccc1C=NO [Pralidoxime Iodide] | 0.58 |
| C=CC(C)(O)CCC=C(C)C (stereo not given) [Linalool] | 1.02 |
| CS(=O)(=O)c1ccc(C2=C(c3ccccc3)C(=O)OC2)cc1 [Rofecoxib] | -0.52 |
| Cc1onc(-c2c(F)cccc2Cl)c1C(=O)N[C@@H]1C(=O)N2[C@@H]1SC(C)(C)[C@@H]2C(=O)O [Flucloxacillin sodium] | 0.55 |
| CCCCCCCCN=C(N)NC(N)=NCc1ccc(Cl)c(Cl)c1 [Olanexidine Hydrochloride semihydrate] | -3.91 |
| Clc1ccc(CCC(Cn2ccnc2)Sc2c(Cl)cccc2Cl)cc1 (stereo not given) [Butoconazole] | -0.41 |
| O=C1CN(/N=C/c2ccc(-c3ccc([N+](=O)[O-])cc3)o2)C(=O)N1 [Dantrolene sodium hemiheptahydrate] | -4.45 |
| Oc1ccc(C2CNCCc3c2cc(O)c(O)c3Cl)cc1 (stereo not given) [Fenoldopam mesylate] | -1.92 |
| CCCCCCCCN=c1ccn(CCCCCCCCCCn2ccc(=NCCCCCCCC)cc2)cc1 [Octenidine Dihydrochloride] | 2.6 |
| Cc1cc(O)cc(C)c1Cl [Chloroxylenol] | 0.84 |
| CSc1nc2cc(Cl)c(Oc3cccc(Cl)c3Cl)cc2[nH]1 [Triclabendazole] | -0.92 |
| C[C@]12CC[C@@H]3c4ccc(OS(=O)(=O)O)cc4CC[C@H]3[C@@H]1CCC2=O [Estropipate] | -0.01 |
| CCC1(c2ccccc2)C(=O)NCNC1=O [Primidone] | -0.16 |
| CC(=O)[C@@]1(O)CC[C@H]2[C@@H]3C[C@H](C)C4=CC(=O)CC[C@]4(C)[C@H]3CC[C@@]21C [Medroxyprogesterone] | 0.2 |
| NNc1nncc2ccccc12 [Hydralazine HCl] | 0.89 |
| CCCCc1oc2ccccc2c1C(=O)c1cc(I)c(OCCN(CC)CC)c(I)c1 [Amiodarone HCl] | -0.62 |
| CC1CCc2c(N3CCC(O)CC3)c(F)cc3c(=O)c(C(=O)O)cn1c23 (stereo not given) [Nadifloxacin] | 0.05 |

Source: the supplement of paper PMC8975748
